Data as given in PubChem BioAssay (EPA / NIEHS).
Calls of active or inactive are those of the source. How the source made its calls: active means hit-call score of the fitted dose curve at least 0.9, where 1 is the maximum; inactive means score below 0.9.

How the values were obtained:
Conditions in all cases: primary human HUVEC with PBMC; actives raise or lower the signal
[1] = BSK_LPS_PGE2: BioMAP Diversity Plus: LPS Assay for Prostaglandin E2 (PGE2) Biomarker Activity (AID 2283082);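 on AC50: secreted prostaglandin E2 measured by ELISA in LPS-stimulated co-culture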
How it was run: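 ELISA read-out of PGE2 from human umbilical vein endothelial cells co-cultured with peripheral blood mononuclear cells under LPS, 24 h post-dose. Gain or loss of signal scored relative to DMSO baseline.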

[2] = read-out: Macrophage colony-stimulating factor (MCSF), CSF1 (gene 1435); assay: BSK_LPS_MCSF: BioMAP Diversity Plus: LPS Assay for Macrophage colony-stimulating factor (MCSF) Biomarker Activity (AID 2283083)
How it was run: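 HUVEC + PBMC co-culture (human primary), 24 h post-dose; M-CSF by ELISA; gain/loss of signal fitted bidirectionally vs DMSO baseline.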

[3] = read-out: Tissue Factor, F3 (gene 2152); assay: BSK_LPS_TissueFactor: BioMAP Diversity Plus: LPS Assay for Tissue Factor Biomarker Activity (AID 2283084)
How it was run: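 HUVEC/PBMC co-culture, LPS-activated; CD142 ELISA read 24 h post-dose; bidirectional curve fit vs DMSO negative control.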

[4] = read-out: Tumor necrosis factor (Homo sapiens) (UniProt P01375); assay: BSK_LPS_TNFa: BioMAP Diversity Plus: LPS Assay for Tumour Necrosis Factor alpha (TNFa) Biomarker Activity (AID 2283085);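 on AC50: TNFa protein level quantified by ELISA in the co-culture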
How it was run: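 HUVEC/PBMC co-culture, LPS-stimulated; 24 h post-dose; TNFa by ELISA; gain or loss of signal fitted bidirectionally vs DMSO baseline.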

CD40, CD40 (gene 958) = assay: BSK_SAg_CD40: BioMAP Diversity Plus: SAg Assay for CD40 Biomarker Activity (AID 2283088)
How it was run: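 HUVEC/PBMC co-culture, 24 h post-dose; CD40 by ELISA, fluorescence intensity; bidirectional fit vs DMSO negative control.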

CD69, CD69 (gene 969) = assay: BSK_SAg_CD69: BioMAP Diversity Plus: SAg Assay for CD69 Biomarker Activity (AID 2283089);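 on AC50: cell surface CD69 protein quantified by ELISA with fluorescence detection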
How it was run: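 ELISA, fluorescence read-out: CD69 on human umbilical vein endothelial cell + PBMC co-culture, 24 h post-dosing. Gain or loss of signal fitted bidirectionally against DMSO baseline.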

[5] = read-out: Monocyte Chemoattractant Protein-1 (MCP1), CCL2 (gene 6347); assay: BSK_SAg_MCP1: BioMAP Diversity Plus: SAg Assay for Monocyte Chemoattractant Protein-1 (MCP1) Biomarker Activity (AID 2283090)
How it was run: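 Values derive from bidirectional fitting of ELISA-measured MCP1 against DMSO controls. Readings were taken 24 h after dosing human vascular endothelial cells co-cultured with peripheral blood mononuclear cells under superantigen stimulation.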

[6] = read-out: E-selectin (Homo sapiens) (UniProt P16581); assay: BSK_SAg_Eselectin: BioMAP Diversity Plus: SAg Assay for Eselectin Biomarker Activity (AID 2283091)
How it was run: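 E-selectin ELISA readout at 24 h post-dosing in human umbilical vein endothelial cell/PBMC co-culture; gain or loss of signal fitted relative to DMSO baseline.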

CD38, CD38 (gene 952) = assay: BSK_SAg_CD38: BioMAP Diversity Plus: SAg Assay for CD38 Biomarker Activity (AID 2283087)
How it was run: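 Measures CD38 on a human endothelial/PBMC co-culture driven by SEB and TSST-1, 24 h after compound exposure, using ELISA with fluorescence detection; DMSO defines baseline for bidirectional curve fitting.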

[7] = read-out: Vascular cell adhesion molecule 1 (VCAM1), VCAM1 (gene 7412); assay: BSK_LPS_VCAM1: BioMAP Diversity Plus: LPS Assay for Vascular cell adhesion molecule 1 (VCAM1) Biomarker Activity (AID 2283086)
How it was run: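 ELISA read-out of VCAM-1 at 24 h post-dosing in an LPS-driven HUVEC/PBMC primary human co-culture; gain or loss of signal fitted bidirectionally against DMSO baseline. Cytotoxicity tracked in parallel cultures by SRB total-protein staining.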

Measured: AC50

E-selectin (Homo sapiens), sequence (P16581 whole entry, looked up): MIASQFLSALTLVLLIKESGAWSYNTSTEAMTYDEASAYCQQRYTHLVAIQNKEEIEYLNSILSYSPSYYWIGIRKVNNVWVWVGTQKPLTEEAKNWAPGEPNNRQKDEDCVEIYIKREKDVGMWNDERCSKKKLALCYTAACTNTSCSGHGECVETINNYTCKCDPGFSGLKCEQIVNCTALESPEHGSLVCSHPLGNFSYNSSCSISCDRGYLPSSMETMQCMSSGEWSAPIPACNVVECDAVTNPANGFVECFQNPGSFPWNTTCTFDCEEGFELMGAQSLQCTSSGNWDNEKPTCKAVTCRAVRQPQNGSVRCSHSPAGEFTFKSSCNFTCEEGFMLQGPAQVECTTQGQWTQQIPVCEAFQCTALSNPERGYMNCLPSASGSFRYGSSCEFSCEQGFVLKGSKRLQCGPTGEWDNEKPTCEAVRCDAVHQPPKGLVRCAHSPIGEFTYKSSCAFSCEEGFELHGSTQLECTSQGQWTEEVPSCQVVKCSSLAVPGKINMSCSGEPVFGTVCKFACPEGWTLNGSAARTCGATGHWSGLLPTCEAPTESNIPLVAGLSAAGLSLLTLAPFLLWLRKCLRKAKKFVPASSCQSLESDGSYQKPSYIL
Tumor necrosis factor (Homo sapiens), sequence (P01375 whole entry, looked up): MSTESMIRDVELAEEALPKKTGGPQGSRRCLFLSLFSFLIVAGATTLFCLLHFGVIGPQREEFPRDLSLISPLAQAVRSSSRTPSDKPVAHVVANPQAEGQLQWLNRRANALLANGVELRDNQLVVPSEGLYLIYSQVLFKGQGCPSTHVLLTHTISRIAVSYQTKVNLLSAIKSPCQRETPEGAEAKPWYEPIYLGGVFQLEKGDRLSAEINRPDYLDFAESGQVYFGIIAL

O=[Si]=O
not listed: CD38, CD38 (gene 952) | [7]
inactive: all other assays above

CC(C)c1cccc(C(C)C)c1
not listed: [7]
inactive: all other assays above

CCc1nc(N)nc(N)c1-c1ccc(Cl)cc1
not listed: CD38, CD38 (gene 952) | [7]
inactive: all other assays above

CC(N)=O
not listed: [7]
inactive: all other assays above

c1ccc2occc2c1
not listed: [7]
inactive: all other assays above

O=C(O)c1[nH]n(-c2ccc(S(=O)(=O)O)cc2)c(=O)c1N=Nc1ccc(S(=O)(=O)O)cc1
not listed: CD38, CD38 (gene 952) | [7]
inactive: all other assays above

C=CCc1ccc(OC)c(OC)c1
active: [4] 11 µM
not listed: CD38, CD38 (gene 952) | [7]
inactive: all other assays above

NC(=Nc1ccccc1)Nc1ccccc1
not listed: [2] | [6]
inactive: all other assays above

CC(=O)CC(c1ccccc1)c1c(O)c2ccccc2oc1=O (stereo not given)
active: [4] 0.711 µM
not listed: [7]
inactive: all other assays above

CC(C)OC(=O)C(C)(C)Oc1ccc(C(=O)c2ccc(Cl)cc2)cc1
active: [2] 27.3 µM | CD38, CD38 (gene 952) 16.1 µM | [5] 20 µM | [6] 33.5 µM
inactive: [1] | [3] | [4]

CCCCC(CC)COC(=O)CCCCCCCC(=O)OCC(CC)CCCC (stereo not given)
not listed: [2]
inactive: all other assays above

Nc1nc(Cl)nc2c1ncn2[C@H]1C[C@H](O)[C@@H](CO)O1
inactive: [1] | CD38, CD38 (gene 952)
active: [2] 1.08 µM | [3] 3.37 µM | [4] 5.4 µM | CD40, CD40 (gene 958) 1.6 µM | CD69, CD69 (gene 969) 4.31 µM | [5] 3.09 µM | [6] 9.32 µM

O=C(O)c1cccnc1
not listed: CD38, CD38 (gene 952) | [7]
inactive: all other assays above

N[C@@H](Cc1c[nH]c2ccccc12)C(=O)O
not listed: [2]
inactive: all other assays above

O=C(N[C@@H](c1ccccc1)[C@@H]1CCCCN1)c1cccc(C(F)(F)F)c1Cl
inactive: [2] | [3] | [4]
active: [1] 4.91 µM | CD38, CD38 (gene 952) 20 µM | CD40, CD40 (gene 958) 20 µM | CD69, CD69 (gene 969) 20 µM | [5] 23.4 µM | [6] 12.3 µM

CSc1ccc(Oc2ccc(S(N)(=O)=O)cc2CN(C)C)cc1C
not listed: CD38, CD38 (gene 952) | [7]
inactive: all other assays above

Nc1nc(=S)c2[nH]cnc2[nH]1
active: [1] 20 µM
not listed: [2]
inactive: all other assays above

CC(C)COC(=O)CCCCC(=O)OCC(C)C
not listed: CD38, CD38 (gene 952) | [7]
inactive: all other assays above

OCC(O)CO
not listed: [2] | CD38, CD38 (gene 952) | [7]
inactive: all other assays above

CS(=O)(=O)c1ccc([C@@H](C[C@H]2CCC(=O)C2)C(=O)Nc2cnccn2)cc1Cl
not listed: [2] | CD38, CD38 (gene 952) | [7]
inactive: all other assays above

NC=O
not listed: [2] | [7]
inactive: all other assays above

CCOCCOCCO
not listed: [2] | [7]
inactive: all other assays above

CCCCc1nc2cccnc2n1Cc1ccc(-c2ccccc2-c2nnn[nH]2)cc1
not listed: [2] | CD38, CD38 (gene 952) | [7]
inactive: all other assays above

Cc1cc(Cc2ccc(N)c(C)c2)ccc1N
active: [6] 5.1 µM
not listed: [2] | CD38, CD38 (gene 952)
inactive: all other assays above

CC(=O)OC1CC(C)OC(C)O1 (stereo not given)
not listed: [2] | CD38, CD38 (gene 952)
inactive: all other assays above

CCCC(=O)O
not listed: [2] | [7]
inactive: all other assays above

CCCCCCCCCCCCCCCCO
not listed: [2] | CD38, CD38 (gene 952) | [7]
inactive: all other assays above

Cn1cnc2c1c(=O)[nH]c(=O)n2C
not listed: [2] | CD38, CD38 (gene 952)
inactive: all other assays above

COc1ccc(OC(F)(F)F)cc1CN[C@H]1CCCN[C@H]1c1ccccc1
active: CD69, CD69 (gene 969) 20 µM
not listed: [2] | [7]
inactive: all other assays above

CN(C)CCCN(C)CCCN(C)C
not listed: [2] | CD38, CD38 (gene 952) | [7]
inactive: all other assays above

O=NO
not listed: [2] | [7]
inactive: all other assays above

Oc1ccc(O)cc1
active: [1] 30 µM | [4] 28.9 µM | [7] 20 µM | CD40, CD40 (gene 958) 11.4 µM | CD69, CD69 (gene 969) 20 µM | [6] 23.9 µM
inactive: [3] | [5]

CC(C)(O)c1ccc(CNC(=O)c2cccnc2Oc2ccc(F)cc2)cc1
inactive: [1] | [3] | CD40, CD40 (gene 958) | CD69, CD69 (gene 969)
active: [4] 0.598 µM | CD38, CD38 (gene 952) 1.19 µM | [5] 1.16 µM | [6] 0.737 µM

COC(=O)CCCC(=O)OC
not listed: [2] | CD38, CD38 (gene 952)
inactive: all other assays above

CC(=O)[C@@]1(O)CC[C@H]2[C@@H]3CCC4=CC(=O)CC[C@]4(C)[C@H]3CC[C@@]21C
not listed: [2] | CD38, CD38 (gene 952) | [7]
inactive: all other assays above

NCCOCCOCCN
not listed: [2] | [7]
inactive: all other assays above

C/C=C/C=C/C(=O)O
not listed: [2] | CD38, CD38 (gene 952) | [7]
inactive: all other assays above

CCC(C)N(C)C(=O)c1cc2ccccc2c(-c2ccccc2Cl)n1 (stereo not given)
not listed: [2] | [7]
inactive: all other assays above

O=C(O)CN(CC(=O)O)CC(=O)O
not listed: [2] | CD38, CD38 (gene 952)
inactive: all other assays above

O=C(Oc1ccccc1)c1cccc(C(=O)Oc2ccccc2)c1
not listed: [2] | CD38, CD38 (gene 952)
inactive: all other assays above

CC(=O)O[C@]1(C(C)=O)CC[C@H]2[C@@H]3C=C(Cl)C4=CC(=O)[C@@H]5C[C@@H]5[C@]4(C)[C@H]3CC[C@@]21C
active: CD40, CD40 (gene 958) 30.1 µM | CD69, CD69 (gene 969) 30.5 µM
not listed: [2] | CD38, CD38 (gene 952)
inactive: all other assays above

CC1(C)C(=O)NC(=O)N1CO
active: [1] 0.749 µM
not listed: [2] | [7]
inactive: all other assays above

Cc1occc(=O)c1O
not listed: [2] | CD38, CD38 (gene 952)
inactive: all other assays above

CC(=O)O
not listed: [2] | [7]
inactive: all other assays above

NC1CCCCC1
not listed: [2] | CD38, CD38 (gene 952)
inactive: all other assays above

CCN(CC)CCOc1ccc(C(=C(Cl)c2ccccc2)c2ccccc2)cc1
active: [1] 8.26 µM | [3] 29.8 µM | [4] 11.8 µM | [7] 13.2 µM | CD40, CD40 (gene 958) 11 µM | CD69, CD69 (gene 969) 12.4 µM | [5] 11.2 µM | [6] 13.5 µM

O=C1OC(c2ccc(O)cc2)(c2ccc(O)cc2)c2ccccc21
active: [4] 20 µM | CD38, CD38 (gene 952) 28.7 µM | CD40, CD40 (gene 958) 29 µM | CD69, CD69 (gene 969) 20 µM | [5] 23 µM | [6] 23.8 µM
inactive: [1] | [3]

CC(C)c1cccc(C(C)C)c1NC(=O)NS(=O)(=O)c1cc(C(C)(C)O)co1
active: [1] 1.04 µM
not listed: [2] | CD38, CD38 (gene 952)
inactive: all other assays above
